Values joined by “and” are separate entries in the source; they are usually repeats but may differ in a detail not shown here. Equal entries are not always repeated. Where a structure was tested more than once in an assay, its records may differ in their call. Active and inactive are the calls of the source. Rule for the calls: active = hit-call score of the fitted dose curve at least 0.9, where 1 is the maximum; inactive = score below 0.9.
Columns and labels:
[1] = read-out: Plasminogen activator inhibitor-1 (PAI1), SERPINE1 (gene 5054); assay: BSK_MyoF_PAI1: BioMAP Diversity Plus: MyoF Assay for Plasminogen activator inhibitor-1 (PAI1) Biomarker Activity (AID 2284256); conditions: primary human lung fibroblasts
Method in brief: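 Primary human lung fibroblasts treated with chemical for 24 h; PAI-1 levels quantified by ELISA relative to DMSO. Cytotoxicity was assessed in parallel cultures by SRB total-protein staining (0.1% SRB after 10% TCA fixation, 560 nm).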

[2] = read-out: Interleukin-8 (IL8), CXCL8 (gene 3576); assay: BSK_MyoF_IL8: BioMAP Diversity Plus: MyoF Assay for Interleukin-8 (IL8) Biomarker Activity (AID 2284261); conditions: primary human lung fibroblasts
Method in brief: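 Human lung fibroblast (MyoF system) cultures dosed for 24 h, then IL-8 measured by ELISA. Response taken relative to DMSO; parallel SRB total-protein staining for cytotoxicity.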

Decorin, DCN (gene 1634) = assay: BSK_MyoF_Decorin: BioMAP Diversity Plus: MyoF Assay for Decorin Biomarker Activity (AID 2284265); conditions: primary human lung fibroblasts
Method in brief: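 Human lung fibroblast cultures were dosed for 24 h, and decorin was then measured by ELISA. Parallel cultures were stained with sulforhodamine B for total protein as a cytotoxicity check. Gain of signal was fitted relative to DMSO.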

[3] = BSK_MyoF_SRB: Viability Assessment in the BioMAP Diversity Plus: MyoF Assay (AID 2284267); conditions: primary human lung fibroblasts;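 note: total protein by SRB absorbance in parallel cultures as cytotoxicity measure; cells assessed 24 h after compound addition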
Method in brief: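 Confluent human lung fibroblasts were exposed to test chemicals for 24 h. Parallel wells were then fixed in 10% TCA, stained with 0.1% sulforhodamine B and measured at 560 nm. DMSO served as baseline for curve fitting.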

[4] = read-out: Matrix Metallopeptidase 1 (MMP1), MMP1 (gene 4312); assay: BSK_MyoF_MMP1: BioMAP Diversity Plus: MyoF Assay for Matrix Metallopeptidase 1 (MMP1) Biomarker Activity (AID 2284268); conditions: primary human lung fibroblasts
Method in brief: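 Human lung fibroblast primary cells; MMP1 measured by ELISA 24 h after dosing, fitted in the positive direction relative to DMSO. Parallel SRB staining (0.1%, after 10% TCA fixation, 560 nm) assesses overt cytotoxicity.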

[5] = read-out: TIMP metallopeptidase inhibitor 1 (TIMP1), TIMP1 (gene 7076); assay: BSK_MyoF_TIMP1: BioMAP Diversity Plus: MyoF Assay for TIMP metallopeptidase inhibitor 1 (TIMP1) Biomarker Activity (AID 2284269); conditions: primary human lung fibroblasts
Method in brief: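 Primary human lung fibroblasts, MyoF multiplex system; chemical exposure 24 h; TIMP-1 by ELISA; positive fitting direction vs DMSO control.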

[6] = read-out: Intercellular Adhesion Molecule 1 (ICAM1), ICAM1 (gene 3383); assay: BSK_BE3C_ICAM1: BioMAP Diversity Plus: BE3C Assay for Intercellular Adhesion Molecule 1 (ICAM1) Biomarker Activity (AID 2284278); conditions: primary human bronchial epithelial cells;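 note: cell-surface ICAM-1 protein level quantified by ELISA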
Method in brief: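 Here, ICAM-1 levels on confluent human bronchial epithelial primary cells are read by ELISA at 24 h after chemical dosing. Parallel SRB staining (0.1% after 10% TCA fixation, 560 nm) checks cytotoxicity.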

[7] = read-out: Interferon-inducible T-cell alpha chemoattractant (ITAC), CXCL11 (gene 6373); assay: BSK_BE3C_ITAC: BioMAP Diversity Plus: BE3C Assay for Interferon-inducible T-cell alpha chemoattractant (ITAC) Biomarker Activity (AID 2284279); conditions: primary human bronchial epithelial cells
Method in brief: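 Steps: dose human bronchial epithelial cells with chemical; incubate 24 h; measure I-TAC by ELISA; fit endpoint in positive direction against DMSO control. Cytotoxicity was checked in parallel cultures by SRB staining at harvest.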

[8] = read-out: Interleukin-8 (IL8), CXCL8 (gene 3576); assay: BSK_BE3C_IL8: BioMAP Diversity Plus: BE3C Assay for Interleukin-8 (IL8) Biomarker Activity (AID 2284280); conditions: primary human bronchial epithelial cells
Method in brief: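 Primary human bronchial epithelial cells (BE3C system) were exposed to test chemical for 24 h, and IL-8 levels were then measured by ELISA. Activity was fitted in the positive (gain-of-signal) direction against a DMSO negative-control baseline.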

[9] = read-out: Epidermal growth factor receptor (EGFR), EGFR (gene 1956); assay: BSK_BE3C_EGFR: BioMAP Diversity Plus: BE3C Assay for Epidermal growth factor receptor (EGFR) Biomarker Activity (AID 2284281); conditions: primary human bronchial epithelial cells
Method in brief: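 Human primary bronchial epithelial cells were exposed to compound for 24 h, and cell-surface EGFR was then quantified by ELISA. Activity was fitted in the positive direction against the DMSO vehicle baseline.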

KRT18 (gene 3875) = assay: BSK_BE3C_Keratin818: BioMAP Diversity Plus: BE3C Assay for Keratin 818 Biomarker Activity (AID 2284282); conditions: primary human bronchial epithelial cells
Method in brief: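 Keratin 8/18 levels, detected by ELISA, served as the endpoint after 24 h chemical exposure of primary human bronchial epithelial cells. Gain of signal relative to DMSO negative control defined activity.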

[10] = read-out: Matrix Metallopeptidase 9 (MMP9), MMP9 (gene 4318); assay: BSK_BE3C_MMP9: BioMAP Diversity Plus: BE3C Assay for Matrix Metallopeptidase 9 (MMP9) Biomarker Activity (AID 2284283); conditions: primary human bronchial epithelial cells
Method in brief: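 Human primary bronchial epithelial cells exposed 24 h to compound. MMP9 quantified by ELISA. SRB total-protein staining of parallel cultures assesses cytotoxicity. Positive-direction fit relative to DMSO.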

[11] = read-out: Plasminogen activator inhibitor-1 (PAI1), SERPINE1 (gene 5054); assay: BSK_CASM3C_PAI1: BioMAP Diversity Plus: CASM3C Assay for Plasminogen activator inhibitor-1 (PAI1) Biomarker Activity (AID 2284284); conditions: primary human coronary artery smooth muscle cells;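 note: PAI-1 protein level measured by ELISA 24 h after dosing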
[12] = read-out: Monocyte Chemoattractant Protein-1 (MCP1), CCL2 (gene 6347); assay: BSK_hDFCGF_MCP1: BioMAP Diversity Plus: hDFCGF Assay for Monocyte Chemoattractant Protein-1 (MCP1) Biomarker Activity (AID 2284285); conditions: primary human foreskin fibroblasts
Method in brief: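 MCP-1 ELISA readout was taken 24 hours after dosing primary human dermal fibroblasts in the hDFCGF system, with DMSO as baseline. Parallel sulforhodamine B staining of total protein tracked overt cytotoxicity.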

[13] = read-out: Intercellular Adhesion Molecule 1 (ICAM1), ICAM1 (gene 3383); assay: BSK_hDFCGF_ICAM1: BioMAP Diversity Plus: hDFCGF Assay for Intercellular Adhesion Molecule 1 (ICAM1) Biomarker Activity (AID 2284287); conditions: primary human foreskin fibroblasts
Method in brief: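 ICAM-1 ELISA readout 24 h after dosing, DMSO as baseline, in human dermal foreskin fibroblast cultures. Cytotoxicity checked in parallel wells by SRB staining (0.1% SRB, 10% TCA fixation, 560 nm).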

[14] = read-out: TIMP metallopeptidase inhibitor 2 (TIMP2), TIMP2 (gene 7077); assay: BSK_hDFCGF_TIMP2: BioMAP Diversity Plus: hDFCGF Assay for TIMP metallopeptidase inhibitor 2 (TIMP2) Biomarker Activity (AID 2284289); conditions: primary human foreskin fibroblasts
Method in brief: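 Primary human foreskin fibroblasts in the hDFCGF system, dosed for 24 h; TIMP-2 level measured by ELISA, fitted in the positive direction against DMSO; cytotoxicity checked in parallel by sulforhodamine B total protein staining.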

[15] = read-out: Thrombomodulin, THBD (gene 7056); assay: BSK_LPS_Thrombomodulin: BioMAP Diversity Plus: LPS Assay for Thrombomodulin Biomarker Activity (AID 2284296); conditions: primary human HUVEC with PBMC
Method in brief: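 Thrombomodulin on the surface of LPS-activated endothelial/PBMC co-cultures was quantified by ELISA at 24 hours post-dosing, with DMSO as baseline. Parallel SRB total-protein staining flagged overt cytotoxicity.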

Measured: AC50

N#[N+]c1ccc2c(S(=O)(=O)[O-])cccc2c1O
inactive: [1] | [2] | Decorin, DCN (gene 1634) | [3] | [4] | [5]

C=CCOCC(O)CCl (configuration not stated)
inactive: [1] | [2] | Decorin, DCN (gene 1634) | [3] | [4] | [5]

C=CC(=O)OCC(Br)CBr (configuration not stated)
inactive: [2] | Decorin, DCN (gene 1634) | [4]
active: [1] 7.93 µM | [3] 20 µM | [5] 20 µM

CCCCC(CC)COC(=O)c1ccccc1O (configuration not stated)
inactive: [1] | [2] | Decorin, DCN (gene 1634) | [3] | [5]
active: [4] 10 µM

CN1C(=O)N(C)C(O)C1O (configuration not stated)
not listed: [1] | [2] | Decorin, DCN (gene 1634) | [3] | [4] | [5]
inactive: all other assays above

Nc1ccc(N)c(Cl)c1
inactive: [6] | [7] | [8] | [9] | KRT18 (gene 3875) | [11] | [13] | [15]
active: [8] 5.71 µM | [10] 15.2 µM and 7.82 µM | [12] 28.9 µM | [14] 28.1 µM and 28.9 µM

CCO[Si](CCCN=C=O)(OCC)OCC
inactive: [1] | [2] | Decorin, DCN (gene 1634) | [3] | [4] | [5]

CO[Si](OC)(OC)c1ccccc1
not listed: [1] | [2] | Decorin, DCN (gene 1634) | [3] | [4] | [5]
inactive: all other assays above

CCOc1nc(F)cc2nc(S(=O)(=O)Nc3c(Cl)cccc3C(=O)OC)nn12
inactive: [1] | [2] | Decorin, DCN (gene 1634) | [3] | [4] | [5]

CCO[Si](C)(OCC)OCC
not listed: [1] | [2] | Decorin, DCN (gene 1634) | [3] | [4] | [5]
inactive: all other assays above

CC(C)C(=O)C(C)C
inactive: [1] | [2] | Decorin, DCN (gene 1634) | [3] | [4] | [5]

O=C(Nc1ccccc1SSc1ccccc1NC(=O)c1ccccc1)c1ccccc1
inactive: [1] | [2] | Decorin, DCN (gene 1634) | [3] | [4] | [5]

S=C(NC1CCCCC1)NC1CCCCC1
inactive: [1] | [2] | Decorin, DCN (gene 1634) | [3] | [4] | [5]

C=CCOc1c(Br)cc(Br)cc1Br
active: [1] 26.6 µM | [3] 27.7 µM | [5] 31.2 µM
inactive: [2] | Decorin, DCN (gene 1634) | [4]

O=c1c2ccccc2oc2ccccc12
inactive: [1] | [2] | Decorin, DCN (gene 1634) | [3] | [4] | [5]

O=C(c1ccc(O)cc1)c1ccc(O)cc1O
active: [10] 20 µM and 9.6 µM
not listed: [1] | [2] | Decorin, DCN (gene 1634) | [3] | [4] | [5]
inactive: all other assays above

C#CC1(O)CC[C@H]2[C@@H]3CCC4=CCCC[C@@H]4[C@H]3CC[C@@]21C (some centres not stated)
active: [1] 32 µM | [2] 30.4 µM | Decorin, DCN (gene 1634) 31.4 µM | [3] 30.1 µM | [5] 33.1 µM
inactive: [4]

COCc1c(C(C)C)nc(C(C)C)c(/C=C/[C@@H](O)C[C@@H](O)CC(=O)O)c1-c1ccc(F)cc1
inactive: Decorin, DCN (gene 1634) | [5]
active: [1] 0.15 µM | [4] 0.0515 µM
